The panel holds about 83,000 compounds, 20% with a hit somewhere; the sample as a whole holds those more often.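 Cell lines were cultured in 96-well plates, exposed to a single compound concentration, and assessed for percent growth 48 hours later.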 A number with no mark means an inactive call. Activity calls are given as the source filed them.
What follows are molecules tested on ACHN renal (assay: NCI-60 one-dose screen, 48 h (100 = growth as untreated, 0 = no growth, -100 = all killed)). Details: 10 µM unless noted.
Experimental: Growth inhibition of the ACHN human tumor cell line is measured as a screen for anti-cancer activity. Cells are grown in 96 well plates and exposed to the test compound for 48 hours. Compounds are tested at a single concentration, which is 10^-5 M for most compounds. The reported endpoint is percent growth (GI% or GIPRCNT), where numbers from 0 - 100% represent growth inhibition, and numbers from -100% - 0 represent cell death. For example, a value of 40 represents 60% growth inhibition. A value of 0 means no net growth occurred over the course of the experiment. A value of -40 indicates 40% of cells at the beginning of the experiment died by the end of the experiment. A value of -100 means all cells are dead at the end of the experiment.
NCI-60 Human Tumor Cell Lines Screen was performed using the standard one-dose NCI protocol, which is described in more detail at https://dtp.cancer.gov/discovery_development/nci-60/default.htm.
Compounds with GIPRCNT values below 10 were considered active. Activity score was based on GIPRCNT using the following formula: […]
Score is 0 for GIPRCNT values of 100 or above, 50 for GIPRCNT values of 0, and 100 for GIPRCNT values of -100.
`COc1ccc(N=C2CSc3nnc(-c4cc(F)c(Cl)cc4Cl)n3N2)cc1` was tested, and the growth was -26.2% (active). With `C=C1C(=O)O[C@H]2[C@H]1CC/C(COC(=O)NCc1cn(C)c3ccccc13)=C\CC[C@@]1(C)O[C@@H]21` the growth was -36.2% (active). `CC(C)c1ccc(-c2cnc3nonc3n2)cc1` gave a growth of 51.3%. In the case of `CCN(CC)c1ccc(/C=N/NC(=O)C[N+](C)(C)C)cc1`, the growth was 105%. `Cc1ccccc1Nc1n[nH]c(Cc2ccccc2)n1` showed a growth of 106%. `CC(=O)c1ccc(N2C(=O)c3ccc(Oc4ccccc4)cc3C2=O)cc1` showed a growth of 107%. `CCOC(=O)c1ccc(NC(=O)CSC(N)=O)cc1` was tested, and the growth was 102%. `COc1ccc(C2NC(=O)c3cc4c(cc3N2)OCO4)cc1` (stereo not given) gave a growth of 46.3%. With `COc1ccc(/C=C/C(=O)CCC(=O)O)cc1OC` the growth was 108%. In the case of `COc1ccc(Cl)cc1Nc1nc(C(F)(F)F)ccc1C(=O)NN`, the growth was 6.99% (active). With `CCN1CCN(Cc2ccc(NC(=O)Nc3ccc(-n4ccc5c(NC(=O)c6ccccc6)nccc54)cc3)cc2C(F)(F)F)CC1` the growth was -46.3% (active). `O=C(/C=C/c1ccccc1Br)c1cccc(OCCCCOc2cccc(C(=O)/C=C/c3ccccc3Br)c2)c1` was tested, and the growth was 98.6%. For `Cc1c(C(=O)CCl)c(=O)n(-c2ccccc2)n1C`, the growth was 47%. Work on `CC1CCCN(CCCCOc2ccc(-c3ccc(C#N)cc3)cc2)C1` (stereo not given) yielded a growth of 111%. Molecule `O=C1OCC2=C1C(c1ccccc1)c1cc3c(cc1N2CCO)CCC3` (stereo not given) has a growth of 29.7%. `NC(CCC(=O)NC(CS)C(=O)NCC(=O)O)C(=O)O` (stereo not given) showed a growth of 104%. In the case of `CN(C)c1ccc(C2(Cl)c3ccccc3N(C)c3ccccc32)cc1`, the growth was 55.6%. Molecule `COc1ccc(C(=O)O)cc1.[Ag]` has a growth of 103%. For `CCCCCCCCCCCC1=NC(C)(C)CN1CCO`, the growth was 78.2%. `CS(=O)(=O)c1ccc(C(=O)N/N=C/c2ccccc2Cl)cc1` showed a growth of 108%. In the case of `COc1cc(CN(c2ccc(C)cc2)C2OC(=O)c3ccccc32)cc(OC)c1OC` (stereo not given), the growth was 56.3%. With `COc1nccc2c(Sc3ccccc3)nc(N)nc12` the growth was 108%. `CC(C)[C@@H]1C=C2CC[C@H]3[C@](C)(CN)CCC[C@]3(C)[C@H]2CC1` showed a growth of 80.5%. `CS(=O)(=O)c1ccc(C(=O)Nc2ccc(Cl)c(-c3ccccn3)c2)c(Cl)c1` was tested, and the growth was 27.9%. For `ClCc1c(Cl)c(Cl)c(Cl)c(CCl)c1Cl`, the growth was 8.92% (active). Molecule `Nc1c(N)c2ccccc2c2ccccc12` has a growth of 111%. `CCCCCCCCCCCCNC(=O)N[C@H](C(=O)N[C@H]1/C=C/OCCNC(=O)/C=C/[C@H](C(C)C)NC1=O)C(C)C` gave a growth of 115%. Work on `N=C(N)c1ccc(NCCNc2ccc(C(=N)N)cc2)cc1` yielded a growth of 85.5%. For `O=[N+]([O-])c1ccc(Sc2nc(Cl)nc(NC3CCCC3)n2)cc1`, the growth was -100% [100 µM] (active). Work on `Cc1ccc([C@H]2c3[nH]c4ccccc4c3C[C@H]3C(=O)N(CCCCCCC(=O)NO)CC(=O)N23)cc1` yielded a growth of 75.1%. With `CC(C)CCSc1nc(Nc2ccccc2)c(C#N)c(-c2ccc(F)cc2)n1` the growth was 13.4%. `COc1ccc(-c2cc(-c3cn(-c4cccc(Cl)c4)nc3-c3ccc(OC)cc3)[nH]c(=S)n2)cc1` was tested, and the growth was 80.5%. With `COC(=O)C(Br)(C(=O)OC)C(Br)C(Br)C(Br)c1ccccc1` (stereo not given) the growth was -70% (active). For `Clc1ccccc1CNc1c2ccccc2nc2ccccc12`, the growth was 12.2%. Work on `O/N=C1\c2ccccc2-c2ccc(Br)cc21` yielded a growth of 94.2%. `NC(N)=NC1CCCCC1` showed a growth of 103%. In the case of `S=C(Nc1ccc(Cl)cc1)Nc1ccc(Cl)cc1` (tested in a mixture with another compound), the growth was 3.54% (active). In the case of `COc1ccc(/C=C/c2nc3ccccc3c(=O)n2-c2ccc(C#Cc3ccc(C(C)(C)C)cc3)cc2C)c(OC)c1`, the growth was 105%. `FC(F)(F)c1cc(-c2nnc3n2N=C(Cl)CS3)cc(C(F)(F)F)c1` gave a growth of 110%. `C#CCNc1nc(NCCNC(=O)CCl)nc(N(C)CCCCc2ccccc2)n1` was tested, and the growth was 100%.
